Sampled rows, rich in hits. Any-hit rate of the full collection: about 2.5%.
CHT allo act – CHT positive allosteric modulators, primary screen, cell-based, membrane potential dye, choline EC20; B-score at 10 µM; CHT-expressing cells; active compounds read high; LV-AA mutant CHT in HEK293 cells; AID 488977, 2010; 310,000 tested, 0.49% active; High affinity choline transporter 1 (Homo sapiens), Q9GZV3;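 active = initial fluorescence not abnormally high and integrated response B-score, plate-corrected, over 3 SD above library mean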
TMEM16A inh – TMEM16A chloride channel inhibitors, primary screen, cell-based, HTS | Anoctamin-1 (Mus musculus), Q8BHY3 | HEK293 TMEM16A/YFP iodide influx fluorescence, ionomycin | normalized B-score (activity score, 25-100; higher = stronger inhibition) at 10 µM | 310,000 tested, 1.2% active;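 active = ratio plate-corrected score three or more library SD toward inhibition, starting fluorescence score within five deviations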;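 note: score derived from kinetic fluorescence span divided by baseline fluorescence per well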
Target sequence (Q8BHY3 whole entry, looked up): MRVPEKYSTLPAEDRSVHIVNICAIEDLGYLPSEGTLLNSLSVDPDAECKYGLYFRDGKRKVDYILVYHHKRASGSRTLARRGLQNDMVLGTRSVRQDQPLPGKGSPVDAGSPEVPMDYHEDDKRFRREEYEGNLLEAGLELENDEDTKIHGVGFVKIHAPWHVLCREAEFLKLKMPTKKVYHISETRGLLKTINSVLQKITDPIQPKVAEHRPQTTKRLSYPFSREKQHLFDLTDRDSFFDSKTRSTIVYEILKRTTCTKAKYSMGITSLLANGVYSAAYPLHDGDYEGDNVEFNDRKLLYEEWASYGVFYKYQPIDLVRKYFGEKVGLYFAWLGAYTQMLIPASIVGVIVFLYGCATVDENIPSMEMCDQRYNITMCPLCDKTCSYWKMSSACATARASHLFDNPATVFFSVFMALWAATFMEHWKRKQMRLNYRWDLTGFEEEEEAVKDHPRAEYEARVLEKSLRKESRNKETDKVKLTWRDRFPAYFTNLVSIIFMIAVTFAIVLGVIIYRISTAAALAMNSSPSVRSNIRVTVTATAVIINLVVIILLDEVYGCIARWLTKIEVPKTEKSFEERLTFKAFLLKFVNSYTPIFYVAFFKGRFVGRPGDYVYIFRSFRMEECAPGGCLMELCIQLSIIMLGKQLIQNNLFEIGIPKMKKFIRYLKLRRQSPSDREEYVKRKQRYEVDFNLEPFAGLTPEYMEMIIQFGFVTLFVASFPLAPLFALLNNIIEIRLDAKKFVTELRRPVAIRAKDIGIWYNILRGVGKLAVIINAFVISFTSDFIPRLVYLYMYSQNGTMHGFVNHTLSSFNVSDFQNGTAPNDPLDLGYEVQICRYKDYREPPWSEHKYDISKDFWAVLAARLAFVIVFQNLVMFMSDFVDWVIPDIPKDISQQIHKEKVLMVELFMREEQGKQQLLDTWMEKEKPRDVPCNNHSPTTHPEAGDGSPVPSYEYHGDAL
PKA-R2B act – activators of PKA-R2B holoenzyme, primary screen, biochemical, fluorescence polarization, Cy5-IP20, human; activation, % at 11.4 µM; PKA-R2B holoenzyme dissociation; R2B truncated from residue 108, S112A mutant; 0% DMSO only, 100% 113 µM cGMP; 340,000 tested, 0.079% active; AID 504700, 2011; cAMP-dependent protein kinase catalytic subunit beta (Homo sapiens) + cAMP-dependent …;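 active = activation above a cutoff set at the mean over all compounds plus 3 SD, cut at about 18% in these data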;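 note: higher means more holoenzyme dissociation and a rise in polarization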
PKA-R1A activ – activators of PKA-R1A holoenzyme, primary screen, biochemical, fluorescence polarization, Cy5-IP20, bovine R1A, mouse PKAc. PKA-R1A dissociation; scaled: DMSO 0%, 113 µM cGMP 100%. activation, % at 11.4 µM. 340,000 tested, 0.083% active;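 active = percent activation above the mean of all tested compounds plus 3 SD, cut at about 19% in these data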;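 note: higher means more PKAc released from R1A so a rise in polarization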
TMEM16A act – TMEM16A chloride channel activators or potentiators, primary screen, cell-based, HTS | Anoctamin-1 (Mus musculus), Q8BHY3 | HEK293 TMEM16A/YFP-H148Q/I152L, iodide quench fluorescence; active compounds read low | B-score at 10 µM | 340,000 tested, 0.3% active;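 active = fluorescence-ratio B-score plate-corrected deviation score at least 3 library SD below zero, with starting fluorescence score within 5 deviations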;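 note: channel opened by trigger with iodide after compound preincubation; score built on the fluorescence ratio of max minus min over baseline; more negative score means more quench and so TMEM16A activation or potentiation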
CHT block – inhibitors of human choline transporter CHT; High affinity choline transporter 1 (Homo sapiens), Q9GZV3; CHT-expressing cells, membrane potential dye, choline response; active compounds read low; B-score at 10 µM; 310,000 tested, 0.86% active;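 active = B-score over 3 SD under the library average, and starting fluorescence ratio not unusually high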;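 note: choline stimulus applied at its EC90 after an EC20 pre-addition; B-score computed on integrated fluorescence ratio after choline addition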
CHT act confirm – CHT activators, confirmation, cell-based, membrane potential dye, duplicate | 2,500 tested, 91% active | CHT-expressing cells, membrane potential dye fluorescence (FDSS); % of choline EC20–EC90 response window; HEK293 expressing CHT LV-AA mutant; choline added at its EC20 | shares compounds with CHT allo act | activation, % at 10 µM;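 active = primary screen active, with duplicate mean activation above negative control mean plus 3 SD, cut at about 11% in these data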
HEK293 MP dye – membrane potential response in parental HEK293 cells, counter-screen for CHT activator project, cell-based, membrane potential dye; shares compounds with CHT allo act; membrane potential dye fluorescence (FDSS); measured after EC20 choline addition; ratio readout change at 10 µM, hits read low; 2,500 tested, 62% active;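 active = duplicate-averaged ratio beyond 3 SD from buffer wells, up or down, though filed actives are nearly all decreases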
The depositor's hits bear a star; i = inactive; / = no result given.

SMILES	CHT allo act	TMEM16A inh	PKA-R2B act	PKA-R1A activ	TMEM16A act	CHT block	CHT act confirm	HEK293 MP dye
CC(Nc1ccnc2cc(Cl)ccc12)c1ccc(S(N)(=O)=O)cc1 (configuration not stated)	i	i	9	6	i	i	35*	-46*
O=C(NC(=S)NNC(=O)c1ccccc1O)c1ccccc1	i	i	4	0	i	i	/	/
Cc1ccc(-c2nn(C)c(=O)c3ccccc23)cc1CN1CCCCC1	8.7*	i	-1	-7	i	i	27*	-52*
CC(C)(C)n1nc2c(c1NC(=O)c1cc(Cl)ccc1[N+](=O)[O-])CS(=O)(=O)C2	7.2*	i	8	-7	i	i	39*	i
Cc1ccc(CSCc2nc3ccccc3[nH]2)cc1	/	/	-1	-4	i	/	/	/
COc1ccc(OC)c(NS(=O)(=O)c2ccc(N3CCCC3=O)cc2)c1	9.1*	i	1	-5	i	i	37*	i
COCCNc1nc(-c2ccccc2)nc2ccccc12	i	i	0	-6	i	i	31*	-36*
CC1(C)Cc2c(C#N)c(N3CCCC3)nc(-c3ccco3)c2CO1	i	i	-11	2	i	i	/	/
CCN1CCN(c2nc3ccccn3c(=O)c2C=O)CC1	i	i	-9	-6	i	i	57*	-51*
Cc1cc(C)nc(N2N=C(C(F)(F)F)CC2=O)n1	i	i	4	0	i	i	/	/
CC(C)C(CCNCc1ccccn1)c1ccc(Cl)cc1 (configuration not stated)	6.7*	i	-5	9	i	i	17*	i
CCOC(=O)NC(Nc1sc2c(c1C(=O)OC)CCN(C)C2)(C(F)(F)F)C(F)(F)F	7.6*	i	-3	9	i	i	8	-50*
N#C/C(=N/Nc1ccc([N+](=O)[O-])cc1)C(=N)N1CCCCC1	/	/	5	1	i	/	/	/
CCN1CCN(C(=S)Nc2ccc3nc(N4CCN(CC)CC4)cc(C)c3c2)CC1	i	i	-1	3	i	i	27*	-37*
CCCCn1cnc2sc3c(c2c1=N)CCCC3	i	i	1	-13	i	i	53*	-41*
CCOC(=O)N1CCN(c2ncnc3scc(-c4ccccc4)c23)CC1	9.7*	i	0	0	i	i	15*	i
C=C(C)CSc1nc2sc3c(c2c(=O)n1C1CCCCC1)CCN(C)C3	6.8*	i	-4	-7	i	i	39*	-48*
Cc1sc2ncnc(NCCCn3ccnc3)c2c1C	i	i	3	1	i	i	48*	-51*
Cc1c(N=Nc2ccc(O)cc2)c(=O)n(-c2ccccc2)n1C	i	i	-17	-4	i	i	/	/
CC(NCc1cc(Br)ccc1OCC(=O)NCc1ccccc1)c1ccccc1 (configuration not stated)	i	i	-3	1	i	i	-2	i
CCC(=O)Nc1c(C#N)c2nc3ccccc3nc2n1C1CCCCC1	i	i	-2	-6	i	i	/	/
Cc1c(O)ccc2c(-c3ccccc3)cc(=O)oc12	i	i	3	6	i	i	/	/
Cc1cc(N2CCN(C)CC2)nc(N2CCOCC2)n1	8.4*	i	-14	-13	i	i	45*	-91*
O=C1c2cnc3ncnn3c2CC2c3ccccc3CCN12 (configuration not stated)	i	i	-3	-8	i	i	21*	-27*
C[n+]1cccc2ccc3c(c21)OC(N)=C(C#N)C3c1ccccc1 (configuration not stated)	10*	i	/	/	i	i	72*	-80*
SMILES	CHT allo act	TMEM16A inh	PKA-R2B act	PKA-R1A activ	TMEM16A act	CHT block	CHT act confirm	HEK293 MP dye
COc1ccc(S(=O)(=O)NCC(=O)N(Cc2ccco2)C(C(=O)NC(C)(C)C)C(C)C)cc1 (configuration not stated)	i	i	-4	0	i	i	/	/
CCOC(=O)Cc1csc(SCC(=O)Nc2cccc(C#N)c2)n1	i	i	1	-11	i	i	/	/
CC(=O)N1CCN(c2ccnc3cc(Cl)ccc23)CC1	8.6*	i	4	-8	i	i	65*	-67*
CN(C(=O)c1cccc(NC(=O)Cc2ccc(NC(=O)C3CCN(S(=O)(=O)c4cccc([N+](=O)[O-])c4)CC3)cc2)c1)C1CC1	/	/	4	6	/	/	/	/
COc1c(N2CCN[C@H](C)C2)c(F)cc2c(=O)c(C(=O)O)cn(C3CC3)c12	6.3*	i	/	/	/	i	31*	-40*
COCCN1Cc2cccc(C(=O)Nc3cccnc3)c2C1=O	6.5*	i	0	-7	i	i	40*	-41*
O=S(=O)(c1cccc(Cl)c1)N1CCN(S(=O)(=O)c2ccc3c(c2)OCCO3)CC1	/	/	-9	-18	i	/	/	/
COc1ccccc1CC(=O)N1CCN(C(=O)c2ccco2)CC1	i	i	-3	6	i	i	/	/

High-throughput results: PubChem, several laboratories
